In PubChem BioAssay AID2283172 (EPA ToxCast):
Active and inactive are the calls of the source. Rule for the calls: active = hit-call score of the fitted dose curve at least 0.9, where 1 is the maximum; inactive = score below 0.9.

target: human LYN Proto-Oncogene, Src family Tyrosine Kinase (LynB), LYN (gene 4067) (UniProt P07948); test: NVS_ENZ_hLynB: NovaScreen (NVS) Enzymatic Assay for human LYN Proto-Oncogene, Src family Tyrosine Kinase (LynB)
Experimental: NVS_ENZ_hLynB is a biochemical, single-readout assay that uses extracted gene-proteins in a cell-free assay. Measurements were taken 1 hour after chemical dosing in a 384-well plate.NVS_ENZ_hLynB is one of one assay component(s) measured or calculated from the NVS_ENZ_hLynB assay. It is designed to make measurements of enzyme activity, a form of enzyme reporter, as detected with fluorescence intensity signals by Fluorescence and electrophoretic mobility shift technology.Data from the assay component NVS_ENZ_hLynB was analyzed into 1 assay endpoint. This assay endpoint, NVS_ENZ_hLynB, was analyzed in the positive analysis fitting direction relative to DMSO as the negative control and baseline of activity. Using a type of enzyme reporter, loss-of-signal activity can be used to understand changes in the enzymatic activity as they relate to the gene LYN. Furthermore, this assay endpoint can be referred to as a primary readout, because this assay has produced multiple assay endpoints where this one serves a enzymatic activity function. To generalize the intended target to other relatable targets, this assay endpoint is annotated to the kinase intended target family, where the subfamily is non-receptor tyrosine kinase. […]

Chain of human LYN Proto-Oncogene, Src family Tyrosine Kinase (LynB), LYN (gene 4067) (P07948 whole entry, looked up): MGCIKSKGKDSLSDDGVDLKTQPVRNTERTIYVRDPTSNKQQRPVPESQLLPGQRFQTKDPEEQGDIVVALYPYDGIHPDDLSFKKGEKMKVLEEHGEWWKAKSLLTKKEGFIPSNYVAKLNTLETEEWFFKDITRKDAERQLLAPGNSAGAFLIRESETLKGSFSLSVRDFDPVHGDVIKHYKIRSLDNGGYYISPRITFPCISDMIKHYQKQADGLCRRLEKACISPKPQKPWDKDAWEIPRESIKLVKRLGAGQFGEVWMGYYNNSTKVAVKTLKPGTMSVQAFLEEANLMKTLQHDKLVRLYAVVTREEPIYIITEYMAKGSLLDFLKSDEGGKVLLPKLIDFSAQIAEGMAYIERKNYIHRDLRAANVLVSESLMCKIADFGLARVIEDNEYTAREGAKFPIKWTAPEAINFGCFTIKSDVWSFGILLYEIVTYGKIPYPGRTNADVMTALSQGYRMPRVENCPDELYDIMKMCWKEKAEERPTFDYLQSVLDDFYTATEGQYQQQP

Compound | outcome
CCOCN(C(=O)CCl)c1c(C)cccc1CC | inactive
